In all, about 360,000 compounds went through this assay and about 10,000 (2.8%) were called active. Inconclusive results (about 4%) are left out. This is one part of a sample in which actives are shown more often than they occur. Unmarked numbers belong to inactive results. Calls follow the shape of the dose curve; as a rule, active = well fitted inhibition curve with a large enough effect; inconclusive = small, poorly fitted or top-dose-only effect; inactive = flat fitted curve, though single readings scatter.

Results on 88 compounds are retold here after PubChem BioAssay AID720504 (National Center for Advancing Translational Sciences (NCATS), 2013).
% is scaled to controls: 0 for no effect and ±100 for the full control effect; potency is read from the fitted curve at half-maximal effect.

Chain of Serine/threonine-protein kinase PLK1 (Homo sapiens) (P53350 whole entry, looked up, the tested form may be a part): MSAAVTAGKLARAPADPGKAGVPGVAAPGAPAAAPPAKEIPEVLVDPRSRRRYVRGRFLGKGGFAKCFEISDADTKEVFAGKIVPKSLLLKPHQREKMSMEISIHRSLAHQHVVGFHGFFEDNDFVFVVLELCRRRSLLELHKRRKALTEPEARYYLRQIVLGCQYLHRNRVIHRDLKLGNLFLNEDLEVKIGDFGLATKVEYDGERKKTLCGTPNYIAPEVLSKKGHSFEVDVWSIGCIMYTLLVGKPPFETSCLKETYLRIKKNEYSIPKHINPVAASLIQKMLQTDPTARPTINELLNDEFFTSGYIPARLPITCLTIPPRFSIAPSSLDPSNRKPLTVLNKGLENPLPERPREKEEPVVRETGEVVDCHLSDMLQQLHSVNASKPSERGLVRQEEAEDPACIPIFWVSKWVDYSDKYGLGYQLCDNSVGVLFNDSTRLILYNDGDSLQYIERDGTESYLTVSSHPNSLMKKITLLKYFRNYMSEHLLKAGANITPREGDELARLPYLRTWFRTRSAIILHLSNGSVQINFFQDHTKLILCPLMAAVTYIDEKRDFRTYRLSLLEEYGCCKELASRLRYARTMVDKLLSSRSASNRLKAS

This assay concerns the target Serine/threonine-protein kinase PLK1 (Homo sapiens) (UniProt P53350). Kind of assay: qHTS for Inhibitors of PLK1-PDB (polo-like kinase 1 - polo-box domain): Primary Screen. Also: nearly all actives have a fitted effect of over 65% in size. As to max response, negative = inhibition: series mostly up to about 57 µM. The note with it: Plk1 PBD binding of FITC phosphopeptide, fluorescence polarization. For orientation: In qHTS, concentration-response curves come from the screen itself.
For `Cc1ccc(CN(C)C[C@@H]2OCc3cnnn3CCCC(=O)N([C@@H](C)CO)C[C@H]2C)cc1`, the max response, negative = inhibition was -4.71%.

On to `CC1(C(=O)O)CCCN(C(=O)/C=C/c2ccccc2)C1` (stereo not drawn), for which the max response, negative = inhibition was -5.95%.

As for `O=C(NCc1ccccc1)C1c2ccccc2OCC(=O)N1C1CC1` (stereo not drawn), the max response, negative = inhibition was 2.78%.

As for `NC(c1csc(NC(=O)Nc2ccccc2Oc2ccccc2)n1)c1ccccc1Cl` (stereo not drawn), the max response, negative = inhibition is 0.513%.

Take `Cc1ccc(N(C(=O)C(F)(F)F)C(C(=O)NC2CCCCC2)c2ccncc2)cc1C` (stereo not drawn): the Potency was 11.9 µM (active).

As for `CCNC(=O)C1(C)CCCN(C(=O)c2c(C)noc2C)C1` (stereo not drawn), the max response, negative = inhibition was -0.543%.

For `COc1ccc(C2CC(c3ccc([N+](=O)[O-])cc3)=NN2C(C)=O)cc1` (stereo not drawn), the max response, negative = inhibition was -7.83%.

On to `O=[N+]([O-])c1cccc2ncccc12`, for which the Potency is 3.77 µM (active).

Regarding `Cc1ccccc1S(=O)(=O)NC(=O)C1(C)CCN1C(=O)C1(c2ccc(Cl)cc2)CC1` (stereo not drawn), the max response, negative = inhibition was 3.44%.

Regarding `CS(=O)(=O)C1=NN2C(=N)/C(=C\c3ccc(OCCOc4ccccc4)cc3)C(=O)N=C2S1`, the Potency was 26.7 µM (active).

Consider `CCCCN(C(C)=O)c1ccc2c(c1)C1CC2CCN1Cc1ccccc1` (stereo not drawn), for which the max response, negative = inhibition was -11%.

As for `COc1ccc(-c2[nH]ncc2/C=N/NC(=O)c2cc(Br)ccc2O)c(OC)c1`, the Potency was 26.7 µM (active).

In the case of `CC(C)Cc1ccc(-c2cc3nc(NCc4cccc(Cl)c4)ccn3n2)cc1`, the max response, negative = inhibition is -0.174%.

Turning to `COC(=O)c1c(C)c(C)nc(N)c1C#N`, the max response, negative = inhibition is -3.28%.

As to `COc1cc(-c2n[nH]c(=S)n2Cc2ccccc2)cc(OC)c1OC`, the max response, negative = inhibition was -6.45%.

Take `CCCOc1ccc(F)cc1-c1cc(C(=O)NCc2ccc(F)cc2)[nH]n1`: the max response, negative = inhibition was -11.9%.

In the case of `CCCCOC(=O)CNc1nnc(SCC(=O)OCC)[nH]c1=O`, the Potency was 13.4 µM (active).

`CCOC(=O)C1=CCC(c2ccc(F)cc2)N(S(=O)(=O)c2ccc(C)cc2)C1` (stereo not drawn): the max response, negative = inhibition was -10.4%.

On to `Nc1nc(SCC(=O)Nc2ccc(Cl)c([N+](=O)[O-])c2)n[nH]1`, for which the max response, negative = inhibition was -3.6%.

As for `Cc1csc(NC(=O)Nc2ccccc2[N+](=O)[O-])n1`, the max response, negative = inhibition is 3.11%.

On to `CC(C)CCC(=O)Nc1cc(S(=O)(=O)N2CCOCC2)ccc1N1CCCC1`, for which the max response, negative = inhibition was -0.0205%.

On to `CC(=O)Nc1ccc(S(=O)(=O)Oc2ccc(Br)cc2C(=S)N2CCOCC2)cc1`, for which the max response, negative = inhibition is -17.8%.

`N#CCCN(C(=O)Nc1ccc(Cl)c(Cl)c1)C1CCCCC1`: the max response, negative = inhibition is 9.26%.

Regarding `CCOC(=O)CSc1ncc(-c2cccc(Cl)c2)cn1`, the max response, negative = inhibition was -7.44%.

`CC(=O)Nc1ccc(S(=O)(=O)NCCc2ccccc2)cc1`: the max response, negative = inhibition is 0.463%.

For `COc1ccc(-c2[nH][nH]c(=O)c2NC(=O)c2ccc([N+](=O)[O-])cc2)cc1`, the max response, negative = inhibition was -12.4%.

Consider `COc1ccc2oc(=O)cc(-c3cc4ccccc4o3)c2c1`, for which the Potency is 26.7 µM (active).

As to `CN(C)CCOC1c2ccccc2-c2ccccc21`, the Potency was 29.9 µM (active).

In the case of `O=C(Nc1cccc2ccccc12)NC1CC1`, the max response, negative = inhibition was -14.1%.

On to `CC(=O)Nc1ccc(C=Cc2ccc([N+](=O)[O-])cc2)cc1`, for which the max response, negative = inhibition is -17.4%.

Take `Cc1cccc(-n2c(N)c(C(=O)N3CCN(C)CC3)sc2=S)c1`: the Potency is 1.89 µM (active).

Consider `O=S(=O)(NCc1ccccc1)c1ccc(S(=O)(=O)N2CCCC2)cc1`, for which the Potency was 26.7 µM (active).

Consider `COc1ccc(-n2c(-c3ccc(Cl)cc3)n[nH]c2=S)c(OC)c1`, for which the max response, negative = inhibition was -18.3%.

For the compound `CC(=O)NS(=O)(=O)c1ccc(NC(=S)NC(=O)C(C)(C)C)cc1`, the max response, negative = inhibition is -8.92%.

Consider `Cc1ccc(C(=O)OCC(=O)NCc2ccc3c(c2)OCO3)s1`, for which the max response, negative = inhibition was -7.48%.

As for `COc1cccc(CN2CCC(C(=O)NC(c3ccc4c(c3)OCO4)c3ccccn3)CC2)c1` (stereo not drawn), the max response, negative = inhibition was 1.25%.

As to `O=C(NCc1cccnc1)c1ccc2nc([C@@H]3O[C@H](CO)[C@H](O)[C@H](O)[C@H]3O)[nH]c2c1`, the max response, negative = inhibition was -4.09%.

As to `CCOc1ccc(/C=N/NC(=O)CSc2ccccn2)cc1O`, the max response, negative = inhibition was -2.2%.

Turning to `CC1(C)OC(=O)C2=C(C[C@@H](C3CC3)O[C@H]2c2ccc(Cl)cc2)O1`, the max response, negative = inhibition is -2.8%.

On to `CCCCN(CC)CCCNC(=O)CS(=O)(=O)Cc1nc(-c2cccc(OC)c2)oc1C`, for which the max response, negative = inhibition was 0.434%.

Turning to `CC1CC(NC(=S)N(C)C)CC(C)(C)C1` (stereo not drawn), the max response, negative = inhibition was -1.25%.

On to `Cc1nc2c(OCC(=O)C(C)(C)C)cccn2c1N(C)Cc1cccs1`, for which the max response, negative = inhibition is -10%.

As for `COc1cc(CCN=Cc2ccccc2O)c([N+](=O)[O-])cc1OC`, the max response, negative = inhibition was -15.3%.

On to `Cc1cccc(N2C(=O)CC(SC(N)=Nc3ccccc3)C2=O)c1` (stereo not drawn), for which the Potency is 23.8 µM (active).

For `Cc1nc2ccccc2nc1CC(O)(c1ccccc1)c1ccccc1`, the max response, negative = inhibition was -15.9%.

Turning to `COc1cc(OC)c(C(=S)N2CCCC2)cc1OC`, the Potency was 11.9 µM (active).

Consider `COc1ccc(S(=O)(=O)N(C)C)cc1NC(=O)COC(=O)c1n[nH]c2ccccc12`, for which the max response, negative = inhibition is -0.239%.

In the case of `CCCCCc1c(Cc2ccccc2)ncn1CCc1ccccc1OC`, the max response, negative = inhibition was -12.9%.

As to `C[C@@H]1CN([C@H](C)CO)S(=O)(=O)c2ccc(C#CC3CCCCC3)cc2O[C@H]1CN(C)C(=O)Cc1ccncc1`, the max response, negative = inhibition was 8.88%.

In the case of `CCc1ccccc1S(=O)(=O)Cc1ccc(C(=O)NCCc2ccccc2)o1`, the Potency was 26.7 µM (active).

On to `CC(C)(O)C#Cc1ccc(CNC[C@H]2O[C@@H](n3cnc4c(=O)[nH]c(N)nc43)[C@H](O)[C@@H]2O)s1`, for which the max response, negative = inhibition is 0.0305%.

Take `CCCn1c(=N)n(CC(=O)c2ccc(Cl)c(Cl)c2)c2ccccc21`: the max response, negative = inhibition was -14%.

Regarding `Cc1ccc(C=O)c([B-](F)(F)F)c1`, the max response, negative = inhibition is -2.89%.

With `CCN(CC)S(=O)(=O)c1ccc(NC(=O)c2cccnc2Cl)c(NC(=O)c2cccnc2Cl)c1`, the Potency is 23.8 µM (active).

Regarding `O=C(COC(=O)c1ccccc1)Nc1cccc(S(=O)(=O)N2CCOCC2)c1`, the max response, negative = inhibition is 10.6%.

Regarding `CC(=O)N1C[C@@H](CO)[C@@H](N(C)C(=O)c2ccco2)C[C@H]1c1ccccc1`, the max response, negative = inhibition was -12.5%.

On to `O=C(Nc1ccc(F)cc1)C(CCc1ccccc1)N1CCN(CC(=O)N2CCCC2)CC1` (stereo not drawn), for which the max response, negative = inhibition was -3.84%.

Take `C=C1C(=O)OC2C1CCC(C)=CCCC1(C)OC21` (stereo not drawn): the max response, negative = inhibition is -24.4%.

Consider `Cc1cccc(C)c1NC(=O)COC(=O)c1c(C)nn(-c2ccccc2)c1C`, for which the max response, negative = inhibition is 2.85%.

`COC(=O)[C@]12CCCCC=C1N(Cc1ccco1)C(=O)[C@H](CC(=O)NCCCCc1ccccc1)C2`: the max response, negative = inhibition was -4.79%.

As to `Cc1cc(C)n2c(Nc3c(C)cccc3C)c(CCc3ccccc3)nc2n1`, the max response, negative = inhibition was -7.58%.

On to `Cc1c(C(=O)c2cccc([N+](=O)[O-])c2)c2ccccn2c1CCC#N`, for which the max response, negative = inhibition is -8.17%.

As to `CCOC(=O)C1=CC[C@@H](c2ccncc2)N(S(=O)(=O)c2ccc(C)cc2)C1`, the max response, negative = inhibition was -3.59%.

For `O=C(COc1ccccc1)Nc1ccc(N2CCN(C(=O)c3cccs3)CC2)cc1`, the Potency is 26.7 µM (active).

As to `Cc1ccccc1S(=O)(=O)NC(=O)C1(C)CCN1C(=O)Cc1ccc(Cl)cc1Cl` (stereo not drawn), the max response, negative = inhibition is -14.1%.

Turning to `CCCC/C=C/c1cccc2nncn12`, the max response, negative = inhibition is 0.37%.

Take `C#Cc1cc(N2CCN(C(=O)c3ccoc3)CC2)n2nc(-c3cccc(Cl)c3)cc2n1`: the max response, negative = inhibition is -12%.

As to `Cn1c(=O)c(C(=O)Nc2ncccn2)c(O)c2ccccc21`, the Potency was 8.44 µM (active).

Regarding `CC(C)=C1SC(N2CCN(c3cccc(C)c3)CC2)=NC1=O`, the max response, negative = inhibition was -13.5%.

For `COCCNC(=O)C1CCCN(Cc2ccccc2Cl)CC1` (stereo not drawn), the max response, negative = inhibition was -4.77%.

`CCOC(=O)N1CCN(C(=O)C[C@@H]2C[C@@]3(C(=O)OC)CCCCC=C3N(CCC3=CCCCC3)C2=O)CC1`: the max response, negative = inhibition was 4.13%.

As for `CCc1nc2c(OCC(N)=O)cccn2c1N(C)C(=O)c1ccc(OC)cc1`, the max response, negative = inhibition is -13.5%.

For the compound `COc1cccc(NC(=O)CCNS(=O)(=O)c2ccc3c(c2)oc(=O)n3C)c1`, the max response, negative = inhibition is -5.8%.

For `COc1cccc(NC(=O)CN(C)C(=O)c2cc(Cl)nc3ccccc23)c1`, the max response, negative = inhibition is -14.4%.

Consider `COc1ccc(C(=O)NCC(=O)N/N=C/c2cccnc2)cc1`, for which the max response, negative = inhibition was -5.97%.

Regarding `CC1(Cc2cccc(C#N)c2)C(=O)Nc2ccc(-c3cccc(C(F)(F)F)c3)cc21` (stereo not drawn), the max response, negative = inhibition was -6.86%.

Take `COc1ccc(C(=O)CCc2ccccc2O)c(OC)c1`: the max response, negative = inhibition is -0.281%.

Take `CCOc1ccc(CCN2C(=O)C(=O)N([C@@H](CC(C)C)CN3CCC[C@H]3CN3C(=O)C(=O)NC[C@@H]3Cc3ccccc3)C[C@@H]2CC(C)C)cc1`: the max response, negative = inhibition was -0.137%.

Turning to `Clc1ccccc1CSc1nnc(-c2ccco2)c(-c2ccco2)n1`, the Potency was 13.4 µM (active).

For the compound `CC(=O)OC(COc1ccc(F)cc1)Cn1cnc2ccccc21` (stereo not drawn), the Potency is 37.7 µM (active).

As to `CCn1c(SCC(=O)N/N=C/c2ccncc2)nc2ccccc21`, the max response, negative = inhibition is -2.87%.

As for `CCOC(=O)CNc1nc(Cl)nc(Nc2ccccc2)n1`, the Potency was 21.2 µM (active).

On to `O=C(O)CCn1cc(/C=C/C(=O)c2ccc(Cl)cc2)c(-c2cccc(Br)c2)n1`, for which the Potency was 21.2 µM (active).

As to `O=C1CCCCC1Sc1ccc(Cl)cc1[N+](=O)[O-]` (stereo not drawn), the Potency is 4.74 µM (active).

Take `COc1ccc(NS(=O)(=O)c2ccc(NC(=S)NC(=O)CC(C)C)cc2)cc1`: the max response, negative = inhibition is -14.2%.

Regarding `COc1ccc(N2CCN(C(=O)Cn3cnc4sc(C)c(S(=O)(=O)N5CCOCC5)c4c3=O)CC2)cc1`, the max response, negative = inhibition was -11.3%.

For `CC(Sc1nnnn1C)C(=O)NC(=O)NC1CCCCC1` (stereo not drawn), the max response, negative = inhibition is -1.5%.

For `COc1cccc(OC)c1C(=O)NC(=S)Nc1ccc(N2CCOCC2)c(Cl)c1`, the max response, negative = inhibition is -8.56%.
